# Source: PubChem
# POLB inh: qHTS Assay for Inhibitors of DNA Polymerase Beta; Pol beta primer extension/strand displacement, fluorescence kinetic; AID 485314, 2010; actives 1.3% (n = 340,000); Potency, µM (titrated, usually from 114 µM), without a hit: at the top dose activity change, negative = inhibition, usual class: inhibitors; also: % is scaled to controls: 0 for no effect and ±100 for the full control effect
#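 Reaction started by 50 nM substrate onto compound-treated Pol beta (10 nM, 15 min preincubation, room temperature); plates read at 0 min and 10 min. Normalized concentration-effect data fitted by four-parameter Hill equation.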
# GCN5L2 inh: qHTS Assay for Inhibitors of GCN5L2; Histone acetyltransferase KAT2A (Homo sapiens), Q92830; GCN5L2 HAT assay, ThioGlo1 CoA-SH fluorescence; Potency, µM (series often up to 58.9 µM), inactives show at the top dose activity change, negative = inhibition, most hits filed as inhibitors; actives 0.21% (n = 390,000); AID 504327, 2011; also: % is scaled to controls: 0 for no effect and ±100 for the full control effect
# Target sequence (Q92830 whole entry, looked up): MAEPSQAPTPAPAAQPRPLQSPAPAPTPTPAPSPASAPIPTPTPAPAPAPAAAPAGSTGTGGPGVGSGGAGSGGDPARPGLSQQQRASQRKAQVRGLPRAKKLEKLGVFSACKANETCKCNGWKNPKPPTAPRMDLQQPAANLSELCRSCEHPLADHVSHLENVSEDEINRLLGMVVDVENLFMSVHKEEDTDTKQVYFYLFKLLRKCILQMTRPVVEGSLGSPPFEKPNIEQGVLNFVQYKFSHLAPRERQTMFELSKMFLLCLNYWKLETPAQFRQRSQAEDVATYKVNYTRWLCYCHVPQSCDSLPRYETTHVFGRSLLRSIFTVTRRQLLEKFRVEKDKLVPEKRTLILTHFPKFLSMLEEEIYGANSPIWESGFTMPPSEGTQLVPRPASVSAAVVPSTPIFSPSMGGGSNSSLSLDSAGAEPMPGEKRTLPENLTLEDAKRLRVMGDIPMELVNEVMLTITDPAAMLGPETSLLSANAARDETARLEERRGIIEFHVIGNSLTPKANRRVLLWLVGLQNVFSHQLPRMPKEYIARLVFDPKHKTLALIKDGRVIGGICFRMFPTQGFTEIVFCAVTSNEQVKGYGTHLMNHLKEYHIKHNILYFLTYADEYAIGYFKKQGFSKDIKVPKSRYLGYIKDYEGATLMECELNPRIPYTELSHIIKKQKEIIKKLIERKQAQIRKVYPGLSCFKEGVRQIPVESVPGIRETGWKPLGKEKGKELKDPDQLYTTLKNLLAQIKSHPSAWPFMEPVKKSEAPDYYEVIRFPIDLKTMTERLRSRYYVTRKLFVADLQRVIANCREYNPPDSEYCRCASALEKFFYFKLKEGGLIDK
#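 Titration-based screen in which CoA formation is detected via maleimide probe ThioGlo1 (50uM) turning fluorescent on thiol reaction; substrates H3(1-25) 75uM and acetyl-CoA 70uM, GCN5L2 20nM, 20 min incubation at room temperature.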
# Pol eta inh-1: qHTS for Inhibitors of Polymerase Eta; DNA polymerase eta (Homo sapiens), Q9Y253; recombinant Pol eta, fluorescent DNA replication assay; Potency, µM (titrated, usually from 114 µM), inactives show at the top dose activity change, negative = inhibition, hits mostly inhibitors; actives 1.2% (n = 390,000); AID 588591, 2011; also: % is scaled to controls: 0 for no effect and ±100 for the full control effect
#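 Pol eta (10 nM) was preincubated with compounds for 15 min at room temperature, after which fluorescent replication substrate (50 nM final) was added to start the reaction. Fluorescence was read kinetically at 0 and 10 min.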
# Pol kappa inh-1: qHTS for Inhibitors of Polymerase Kappa; DNA polymerase kappa (Homo sapiens), Q9UBT6; purified Pol kappa, fluorescent DNA synthesis assay, 10 min; Potency, µM (highest dose often 107 µM), for the others: at the top dose activity, negative = inhibition, most hits filed as inhibitors; actives 0.53% (n = 400,000); AID 588579, 2011; also: % is scaled to controls: 0 for no effect and ±100 for the full control effect
#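 10 nM Pol kappa was preincubated with compounds for 15 min at room temperature. Reaction started with 50 nM (final) substrate. Fluorescence read kinetically at 0 and 10 min.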
# GLS inh: qHTS for Inhibitors of Glutaminase (GLS); Glutaminase kidney isoform, mitochondrial (Homo sapiens), O94925; GLS enzymatic activity, qHTS titration; Potency, µM (titrated, usually from 45.5 µM), for inactives: at the highest dose activity change, negative = inhibition, usual class: inhibitors; actives 0.21% (n = 410,000); also: % is scaled to controls: 0 for no effect and ±100 for the full control effect
#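 hKGA; 45 mM KH2PO4 pH 8.2 + 0.02% Tween-20; cpd via pin tool; 1 mM Gln soln; GluOx/HRP/Amplex Red; RT 30 min; fluor. t0 & final.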
# Pol iota inh: qHTS for Inhibitors of Polymerase Iota. AID 588590, 2011. actives 1% (n = 390,000). Pol iota fluorescent replication assay, 10 min. DNA polymerase iota (Homo sapiens), Q9UNA4. Potency, µM (series often up to 115 µM), for the others: at the highest dose activity, negative = inhibition, actives largely listed as inhibitors
#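 Pol iota at 10 nM preincubated 15 min with compounds at room temperature; reaction started with fluorescent substrate, 50 nM final. Fluorescence read kinetically at 0 and 10 min; buffer-only wells as negative control.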
# POLI cherry-pick: qHTS for Inhibitors of Polymerase Iota: Confirmatory Assay for Cherry-picked Compounds | actives 77% (n = 1,500) | AID 720496, 2013 | Pol iota primer extension, TAMRA/BHQ fluorescence | shares compounds with Pol kappa inh-1 | Potency, µM, actives largely listed as inhibitors
# Pol kappa inh-2: qHTS for Inhibitors of Polymerase Kappa: Confirmatory Assay for Cherry-picked Compounds | shares compounds with Pol eta inh-1 | Potency, µM, usual class: inhibitors | actives 76% (n = 920) | purified Pol-kappa, fluorescent strand-displacement substrate
# Pol eta inh-2: qHTS for Inhibitors of Polymerase Eta: Confirmatory Assay for Cherry-picked Compounds. shares compounds with Pol eta inh-1. Pol eta primer extension, TAMRA/BHQ fluorescence, 10 min. Potency, µM, hits mostly inhibitors. actives 64% (n = 2,600). AID 720502, 2013
# The depositor's hits bear a star; ? = inconclusive; . = no result shown; ! = a repeat was not active; [ ] = another dose, or the depositor's remark. Most compounds without a hit are left out; they make up all but 2.4% or so of the library. Calls follow the shape of the dose curve; as a rule, active = well fitted inhibition curve with a large enough effect; inconclusive = small, poorly fitted or top-dose-only effect, or another doubt; inactive = no such curve, though single readings can be large or run the other way. Potency is read from the fitted curve at half-maximal effect.
SMILES,POLB inh,GCN5L2 inh,Pol eta inh-1,Pol kappa inh-1,GLS inh,Pol iota inh,POLI cherry-pick,Pol eta inh-2,others
Cc1[nH][nH]c(=O)c1C(c1ccc(-c2cccc(C(=O)O)c2)o1)c1c(C)[nH][nH]c1=O,20µM*,0.0%,12.6µM*,89.1µM*,15.5%,2.24µM*,67*,30.1*,
CSCC[C@H](NC(=O)[C@@H](Cc1ccc(O[S+](=O)([O-])O)cc1)NC(=O)[C@H](N)CC(=O)O)C(=O)NCC(=O)N[C@@H](Cc1c[nH]c2ccccc12)C(=O)N[C@H](CCSC)C(=O)N[C@H](CC(=O)O)C(=O)N[C@@H](Cc1ccccc1)C(N)=O,.,.,.,.,-14.3%,.,.,.,
Cc1ccc(S(=O)(=O)N(CC(=O)O)Cc2ccco2)cc1,?,-0.2%,17.8µM*,?,?,28.2µM*,67*,19*,
Cc1nc2ccc3nc(NC(=O)c4ccco4)sc3c2s1,.,.,?,?,-2.4%,?,.,?,
O=C(N/N=C/c1ccc(O)cc1O)C(=O)N/N=C/c1ccc(O)cc1O,?,0.7%,-17.8%,-13.6%,?,?,9.47*,16.9*,
C/C=C/C=C\C(=O)Nc1cccc(C2=NOC3(C2)C[C@H](C(N)=O)N(C(=O)/C=C/C)C3)c1 (stereo not given in full),?,-12.6%,22.4µM*,?,-22.3%,?,33.6*,37.9*,
O=C(C[n+]1cccc2cccc(O)c21)c1ccc(F)cc1,.,.,.,1.3%,.,39.5%,.,.,
Cc1cnc2ccccc2c1C,.,.,.,2.2%,.,-1.6%,.,.,
C=CCOc1cccc(C2C(C(=O)c3ccco3)=C(O)C(=O)N2Cc2ccncc2)c1 (stereo not given),3.2%,-11.0%,3.7%,-4.5%,-0.6%,8.5%,.,.,
CC/C=C\C/C=C\C/C=C\CCCCCCCC(=O)O,.,10µM*!,7.94µM*,28.2µM*!,22.4µM*,12.6µM*,29.9*,23.9*,Pol kappa inh-2=9.47*
CC(C)COc1ccc(-c2nn(-c3ccccc3)cc2/C=C2/SC(=S)N(CC(=O)O)C2=O)cc1,22.5%,?,28.2µM*,-2.8%,15.6%,-15.0%,75.2*,67.5*,
